Laboratory results reported in ChEMBL document CHEMBL3988442, “University of Dundee, Small-Polar-MMV Screening Library” (2021).
About 13,000 (27%) of roughly 48,000 compounds showed an effect of 50% or more. The list shows a part of the results.

Each compound was assayed on Wolbachia pipientis (assay: Anti-Wolbachia Cell-Based Screen). Conditions: 5 µM.
Format: functional
Set-up: scale not given: in the data most compounds retested in dose-response had high values

Row | SMILES | Percent Effect
1 | CS(=O)(=O)CCCSCc1cc(F)cc(Br)c1 | -17.62%
2 | Cc1cnn(CC2CCCCN2Cc2cc(C)on2)c1 (stereo unspecified) | 27.16%
3 | O=C(c1nc(=O)[nH][nH]1)N1CCC2(CCCCC2)C1 | -9.423%
4 | COCc1ncn(Cc2nc(-c3ccco3)oc2C)n1 | -24.79%
5 | FC(F)(F)CCc1ncnn1-c1ccc2c(c1)OCO2 | -6.748%
6 | O=C(c1cc[nH]n1)N1CCCC(c2cccc(-n3ccnc3)n2)C1 (stereo unspecified) | -0.007784%
7 | CCC(C)(N)c1nc(=O)c(C)c(C)[nH]1 (stereo unspecified) | -33.14%
8 | O=C(CCc1ccsc1)N1CCC(n2cc(CO)nn2)CC1 | -0.2022%
9 | CCS(=O)(=O)N1Cc2nccn2CC(CN2CCCC2)C1 (stereo unspecified) | -0.1339%
10 | Cc1ncc(CN(C)CC2CCCN2c2cccnn2)s1 (stereo unspecified) | 0.5019%
11 | CN(C)CC1(O)CCCN(C(=O)Cn2ccc3ccccc32)CC1 (stereo unspecified) | -35.57%
12 | Cc1nn(C)c(C)c1CN(C)c1nc(C2CCCC2)nc2c1cnn2C | 74.08%
13 | CC(C)COC1CC2(CCN(C(=O)Cc3ccccn3)CC2)C1.O=C(O)C(F)(F)F | -2.519%
14 | Cc1nc(C)n(CC2CCCCN2CC(=O)Nc2nncs2)n1 (stereo unspecified) | -8.145%
15 | CCC[C@H]1CN(Cc2cc(C)no2)C[C@@H]1NC(=O)C1(COC)CCC1 | -6.466%
16 | COCC(=O)N1CCCC1c1ccnc(Nc2cnccn2)n1 (stereo unspecified) | -7.486%
17 | O=C(c1cccs1)N1CCC(Cn2nc(-c3ccco3)ccc2=O)CC1 | -6.925%
18 | OCC1CCCN(Cc2c(C3CCCC3)[nH]c3ncccc23)C1 (stereo unspecified) | 82.97%
19 | Cc1cnc(N2CCC3(CC2)CC(NC(=O)C(C)C)CO3)nc1 (stereo unspecified) | -15.93%
20 | O=C(CCCNC(=O)Nc1ccc(F)cc1)Nc1cn[nH]c1 | -3.689%
21 | Cc1nccn1[C@@H]1CC[C@@H](NC(=O)CCCn2cccn2)[C@H]1O | 100.2%
22 | C[C@@H]1CN(CC(C)(C)N2CCCCC2)C[C@@]1(O)C1CC1 | 17.38%
23 | Cc1ccc(NC2CCN(C(=O)c3cnc(C)s3)CC2)nn1 | -2.09%
24 | COCC1COCCC12CCN(Cc1cccs1)CC2.O=C(O)C(F)(F)F (stereo unspecified) | 99.73%
25 | CCCc1c(C(=O)N2CCN(c3cnccn3)CC2)cnn1C | 10.15%
26 | CC(C)n1cnnc1CN(C)Cc1ccc(CN(C)S(C)(=O)=O)o1 | -6.062%

Row | SMILES | Percent Effect
27 | CCOc1ccc(CN2CCNC(C(=O)NC3CC3)C2)cc1CO (stereo unspecified) | -28.15%
28 | CCOCc1ccc(NC(=O)NC2CCCn3nc(CC)nc32)cc1 (stereo unspecified) | -7.286%
29 | COc1ccc(OC)c2c(C)cc(N(C)CCCO)nc12 | 19.89%
30 | Cn1ncc2c(=O)[nH]c(CN3CCCC3c3cccs3)nc21 (stereo unspecified) | -2.053%
31 | CCc1nc(N2CCCC(CCCOC)(C(=O)O)C2)ncc1C (stereo unspecified) | -7.437%
32 | CCCC(C#N)NC(=O)Cc1csc(CC)n1 (stereo unspecified) | -2.381%
33 | Cc1nc(N(C)C)nc(NCCc2cnccn2)c1C | 98.55%
34 | CCC1(c2ccc(NS(=O)(=O)c3ccc(Cl)s3)cc2)CCC(=O)NC1=O (stereo unspecified) | 13.42%
35 | CCC(C)Oc1ccc(CNCCNC(C)=O)cc1Cl (stereo unspecified) | 110%
36 | C[C@@H]1CN(C(=O)CCCN2CCCC2)CC[C@@]1(O)C1CCOCC1 | -4.515%
37 | Cc1cccc(N2CCC(NC(C)c3cccs3)CC2)n1 (stereo unspecified) | -26.34%
38 | O=S1(=O)C[C@@H]2[C@H](C1)N(Cc1cc(Cl)cc(Cl)c1)CCN2CC1CC1 | 5.878%
39 | COc1c(CNCc2ccc(Cn3ccnc3)cc2)c(C)nn1C | 103%
40 | CCCc1n[nH]cc1C(=O)N1CCC(c2nccn2CCOC)CC1 | -3.808%
41 | COc1ccccc1OCCCN(C)c1cc(C)nc(N)n1 | -7.239%
42 | Cc1cc(NC(=O)N2CCOCC2)nn1-c1ccccc1Cl | -5.01%
43 | Cc1cnn(C2CCCN(C(=O)c3sccc3-n3cnnn3)C2)c1 (stereo unspecified) | -13.25%
44 | CO[C@@H]1CN(c2ccccc2)S(=O)(=O)[C@@]12CCN(C)C2 | 121.6%
45 | FC(F)(F)c1nc(NC2CCCCC2)c2ccccc2n1 | 111.5%
46 | CC(C)NC(=O)c1cc(Br)cc(S(=O)(=O)N2CCOCC2)c1F | -9.649%
47 | Cc1cc2ccncc2n1CC1(O)CCN(C(=O)c2ccccn2)CC1 | 79.68%
48 | CSc1ccc(-n2ccnc2-c2cc3n(n2)CCNC3)cc1 | -5.547%
49 | Cc1ccnc(OC[C@@]23CCO[C@@H]2CCN(S(C)(=O)=O)C3)n1 | 3.207%
50 | CCc1nnc2n1CCN(C(=O)c1cc3ccccc3[nH]1)C2 | 108.3%
51 | Cc1ccc(CC(=O)N(CC2CN(C)CCO2)c2nccs2)cn1 (stereo unspecified) | 90.15%
52 | O=C(c1cccnc1O)N1CCCC2(C=Cc3ccccc3O2)CC1 (stereo unspecified) | 2.5%

Row | SMILES | Percent Effect
53 | CN(C)C(=O)CS(=O)(=O)Cc1cc(Cl)c2c(c1)OCO2 | 2.003%
54 | Cc1nn(C)c(N2CCOCC2)c1CNCC1CCN(C2CC2)C1 (stereo unspecified) | -9.16%
55 | COc1nc2c(cc1C(=O)NCCc1nc(C)c(C(=O)O)s1)CCC2 | -5.377%
56 | CSc1ccc(C(=O)C2CCCN(C(=O)Cn3cnnn3)C2)cc1 (stereo unspecified) | -23.42%
57 | Cc1cc(N2CCC(C(=O)O)(n3ccc(C(C)C)n3)CC2)nc(N)n1 | -20.6%
58 | NC(=O)Cn1cc(NC(=O)N2CCCC2)cn1 | -13.27%
59 | O=C(C1CCN(c2snc3ccccc23)CC1)N1CCCCCC1 | 0.1158%
60 | Cc1cc(-c2noc(C3CCS(=O)(=O)C3)n2)ccc1F (stereo unspecified) | -6.108%
61 | Cc1cc(C(=O)N2CCC(NC(=O)c3cccnc3)CC2)c(C)o1 | -8.9%
62 | COc1ccc(S(=O)(=O)NCC(c2cccn2C)N(C)C)cc1F (stereo unspecified) | 1.104%
63 | O=C(CN1CCCCCC1)NCCSc1cnn[nH]1 | -5.638%
64 | CNC(=O)C1Cn2ccnc2C2(CCN(CCF)CC2)O1 (stereo unspecified) | 3.54%
65 | CO[C@H]1CN(Cc2nc3ccccc3n2C)CC[C@@]12CCCO2 | 137.2%
66 | CCn1cc(S(=O)(=O)Nc2cccnc2-n2cccn2)nc1C | -8.927%
67 | O=C(O)c1cc(-c2ccn(CC3CC3)n2)n2ccccc12 | 0.5352%
68 | COc1ccc(CC(C)Nc2cccc(SC)c2)cc1 (stereo unspecified) | 111.5%
69 | O=S(=O)(N1CCOCC1)N1CCOC(CCc2ccccc2)C1 (stereo unspecified) | -18.19%
70 | Cc1nn(C(C)C)c(C)c1S(=O)(=O)Nc1ccc(C(=O)O)c(Cl)c1 | 2.82%
71 | Cc1ccc(NC2CCN(C(=O)CC3CCCO3)CC2)nn1 (stereo unspecified) | 6.763%
72 | Nc1nc2c(c(NCc3nccs3)n1)CCN(CC1CCCC1)CC2 | 99.65%
73 | CC(C)(C)OC(=O)N1CCN(S(=O)(=O)CCCC#N)C2(CCCCC2)C1 | 111.4%
74 | O=C(O)c1cc2n(n1)CCCN(C(=O)CCc1c[nH]c3ccccc13)C2 | -8.48%
75 | O=C(c1ccc(-n2cccn2)nc1)N1CCCN(c2cccnn2)CC1 | 2.596%
76 | CN(Cc1nnc2ccccn12)C(=O)CC1CCCCC1 | -9.634%
77 | COCCN1C(=O)[C@]2(CC[C@@H]3CN(C(=O)NC4CCCC4)C[C@@H]32)N=C1C | -7.65%
78 | CC(C)CC(C)NC1CCN(c2cccc(-c3cscn3)c2)CC1 (stereo unspecified) | -3.86%

Row | SMILES | Percent Effect
79 | CCCOc1ccc2c(c1)OCC(C(=O)NC(C)Cn1ccnc1)=C2 (stereo unspecified) | 6.426%
80 | CS(=O)(=O)NC[C@]12COC[C@H]1CN(C(=O)C1CCSCC1)C2 | 57.64%
81 | CCOc1ncccc1Cn1cc(-c2cncnc2)nn1 | -4.97%
82 | OCCN1CCC(CNCc2ccc(N3CCCCC3)cc2)CC1 | -10.73%
83 | Cc1ccsc1C(=O)NC(C)c1ccc2c(c1)CCC(=O)N2 (stereo unspecified) | -2.921%
84 | COCC(=O)NCc1cc(=O)n2c(n1)CN(CC1CC1)CCC2.O=C(O)C(F)(F)F | 83.83%
85 | COCCN1CCN(C(=O)C[C@@H]2C[C@@H](C(C)C)[C@H](CC#N)C=C2C)CC1 | 7.225%
86 | CCN(CC)C(=O)CN1CCC(c2nc(C)c3c(n2)N(C)CCC3)CC1 | 126.4%
87 | CCc1ccc(C(C)NC(=O)CCc2nc(-c3nnc[nH]3)no2)cc1 (stereo unspecified) | 0.9549%
88 | COc1ccc(CN2CCO[C@H]3CN(C4CCC4)CC[C@H]3C2=O)cc1.O=C(O)C(F)(F)F | -4.57%
89 | C[C@@H](N)C(=O)N1CC2(CCNCC2)c2cc(Cl)ccc21.Cl.Cl | 85.61%
90 | CCn1c(C)nnc1CN(C)C1CCN(CCc2cccs2)C1 (stereo unspecified) | -15.8%
91 | Cc1nc2ccccc2nc1CN1CCOC(Cn2cccn2)C1 (stereo unspecified) | 77.13%
92 | CC1CCCN(Cc2ccc(CNC(=O)NCc3ccon3)cc2)C1 (stereo unspecified) | -7.486%
93 | O=C(c1ccncc1)N1CCCC1c1nc(O)cc(-c2ccccn2)n1 (stereo unspecified) | 134.3%
94 | N#Cc1cccc(NC2CC(=O)N(CCc3ccc(F)cc3)C2)n1 (stereo unspecified) | 1.885%
95 | CC(Cn1cccn1)NC(=O)NCc1cccnc1OC1CCCC1 (stereo unspecified) | 11.91%
96 | COc1cc2c(cc1OC)S(=O)(=O)N(Cc1cnn(C)c1)C2=O | -5.179%
97 | Cc1cc(NC(=O)CCc2ccsc2)n(C)n1 | 5.21%
98 | CS(=O)(=O)N1CCc2sc(C(=O)NCCc3ccccn3)cc21 | 98.67%
99 | COc1cc(NC(=O)N(C)Cc2ccc(Br)o2)ncn1 | 1.624%
100 | O=C(O)C(F)(F)F.O=C1CC[C@@H]2[C@@H](CCN2C(=O)c2ccsc2)N1Cc1ccncc1 | -34.69%
101 | COCCOCC(=O)Nc1ccc(C)cc1Br | 93.08%
